The values that follow come from PubChem BioAssay (NCI).

About 83,000 compounds went through this panel and 20% of them were active in at least one assay; those are over-represented in the sample as a whole.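 Cells were grown in 96-well plates and exposed to the test compound at a single concentration for 48 hours; results are reported as percent growth, with values below 10 considered active.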 Values without a mark were called inactive. Active and inactive are the calls of the source.

Test systems include SK-MEL-2 melanoma; EKVX NSCLC; SN12C renal; UO-31 renal; TK-10 renal; ACHN renal; CAKI-1 renal; A498 renal; CCRF-CEM leukemia; MOLT-4 leukemia; SR leukemia; RPMI-8226 leukemia; OVCAR-5 ovarian; OVCAR-4 ovarian; SK-OV-3 ovarian; IGROV1 ovarian; OVCAR-3 ovarian; HS 578T breast; NCI/ADR-RES ovarian.
Common to all, as to test: NCI-60 one-dose screen, 48 h (100 = growth as untreated, 0 = no growth, -100 = all killed)
Conditions in all cases: 10 µM unless noted

On to `COc1ccc(-c2nc(NN)c3c(C)nn(-c4ccc(F)cc4)c3n2)cc1`, for which the growth was 24.1% with SK-MEL-2 melanoma; 59.4% in the assay on EKVX NSCLC; 44.5% with SN12C renal; 51.2% with UO-31 renal; 77.3% in the assay with TK-10 renal; 40.2% in the assay with ACHN renal. Further, the growth was 36.9% in the assay with CAKI-1 renal; 20.8% in the assay with A498 renal; 23.4% in the assay on CCRF-CEM leukemia; 37.5% in the assay with MOLT-4 leukemia; 28.3% with SR leukemia; 54.8% in the assay on RPMI-8226 leukemia. The growth with OVCAR-5 ovarian is 95.6%; with OVCAR-4 ovarian, 62.7%; in the assay with SK-OV-3 ovarian, 29.4%; in the assay with IGROV1 ovarian, 51.2%; in the assay with OVCAR-3 ovarian, 12%; with HS 578T breast it was 25%. Also, in the assay with NCI/ADR-RES ovarian, the growth was 34.7%.

For the molecule `COc1ccn2c(C(C)=O)cc(C(=O)c3ccc4c(c3)Sc3ccccc3N4)c2c1`, the growth in the assay on SK-MEL-2 melanoma is 27.3%; in the assay with EKVX NSCLC, 37.6%; in the assay with SN12C renal, 25.3%; in the assay with UO-31 renal it was 28.3%; with TK-10 renal, 29.6%; with ACHN renal, 20.7%. In addition, the growth was 15.9% with CAKI-1 renal; -17.8% (active) with A498 renal; 8.15% (active) in the assay with CCRF-CEM leukemia; 13.1% in the assay on MOLT-4 leukemia; 5.07% (active) with SR leukemia; 11.1% with RPMI-8226 leukemia. The growth is 36.9% in the assay with OVCAR-5 ovarian; 50.2% in the assay on OVCAR-4 ovarian; 18.8% with SK-OV-3 ovarian; 34.9% in the assay with IGROV1 ovarian; -47.8% (active) in the assay with OVCAR-3 ovarian; 41.9% with HS 578T breast. In the assay with NCI/ADR-RES ovarian, the growth is 12.7%.

Turning to `CCS(=O)(=O)c1ncnc2nc[nH]c12`, the growth in the assay with SK-MEL-2 melanoma was 100%; in the assay on EKVX NSCLC it was 99.3%; in the assay with SN12C renal, 94.5%; in the assay on UO-31 renal, 92.6%; with TK-10 renal it was 98.2%; with ACHN renal it was 106%. Further, the growth in the assay on CAKI-1 renal was 99.6%; in the assay with A498 renal, 92.8%; with CCRF-CEM leukemia, 93.3%; in the assay with MOLT-4 leukemia, 103%; in the assay on SR leukemia, 97.8%; in the assay on RPMI-8226 leukemia, 95.9%. Also, the growth in the assay on OVCAR-5 ovarian was 98.1%; in the assay with OVCAR-4 ovarian it was 106%; in the assay on SK-OV-3 ovarian, 95.2%; in the assay on IGROV1 ovarian, 109%; with OVCAR-3 ovarian it was 111%; in the assay with HS 578T breast, 97.6%. Besides, in the assay on NCI/ADR-RES ovarian, the growth is 104%.

For `O=C1CCC(C(=O)NCCNCCNC(=O)C2CCC(=O)N2)N1` (configuration not stated), the growth is 99.8% in the assay with SK-MEL-2 melanoma; 100% in the assay with EKVX NSCLC; 96.9% in the assay on SN12C renal; 96.5% in the assay on UO-31 renal; 100% with TK-10 renal; 112% in the assay on ACHN renal. The growth in the assay with CAKI-1 renal was 98.8%; in the assay with A498 renal it was 89.9%; in the assay on CCRF-CEM leukemia, 88.7%; in the assay with MOLT-4 leukemia, 97.2%; in the assay on SR leukemia, 103%; in the assay on RPMI-8226 leukemia, 95.8%. Besides, the growth with OVCAR-5 ovarian is 112%; with OVCAR-4 ovarian, 109%; in the assay with SK-OV-3 ovarian, 98%; with IGROV1 ovarian, 110%; in the assay on OVCAR-3 ovarian, 106%; in the assay on HS 578T breast it was 94.1%. The growth with NCI/ADR-RES ovarian was 105%.

Regarding `NS(=O)(=O)c1ccc(N=Nc2ccc(-c3nn4cc(-c5ccccc5)nc4s3)cc2)cc1`, the growth in the assay on SK-MEL-2 melanoma is 99.4%; in the assay on EKVX NSCLC it was 96.7%; with SN12C renal it was 108%; in the assay with UO-31 renal, 89.4%; with TK-10 renal it was 88.5%; in the assay with ACHN renal, 99.8%. The growth is 85.9% in the assay on CAKI-1 renal; 97.5% in the assay on A498 renal; 111% with CCRF-CEM leukemia; 105% with MOLT-4 leukemia; 90.6% in the assay on SR leukemia; 105% in the assay on RPMI-8226 leukemia. For the same molecule, the growth in the assay on OVCAR-5 ovarian was 103%; in the assay with OVCAR-4 ovarian, 99.7%; in the assay on SK-OV-3 ovarian it was 88.8%; with IGROV1 ovarian, 117%; in the assay on OVCAR-3 ovarian, 102%; with HS 578T breast, 94.2%. Further, in the assay on NCI/ADR-RES ovarian, the growth is 107%.

In the case of `COc1ccc(CN2c3ccccc3Sc3ccccc32)c(F)c1`, the growth in the assay with SK-MEL-2 melanoma is 30.4%; in the assay with EKVX NSCLC it was 51%; in the assay on SN12C renal, 47.1%; with UO-31 renal, 43%; in the assay on TK-10 renal it was 51.1%; in the assay on ACHN renal, 43.4%. Also, the growth in the assay on CAKI-1 renal was 21.5%; in the assay on A498 renal, -11.6% (active); in the assay on CCRF-CEM leukemia it was 7.16% (active); with MOLT-4 leukemia, 22.6%; in the assay on SR leukemia, 12.2%; with RPMI-8226 leukemia it was 12.2%. The growth with OVCAR-5 ovarian is 50.2%; with OVCAR-4 ovarian, 61.6%; with SK-OV-3 ovarian, 30.4%; with IGROV1 ovarian, 50.3%; with OVCAR-3 ovarian, -20.4% (active); with HS 578T breast, 21.6%. In the assay on NCI/ADR-RES ovarian, the growth was 22%.

On to `O=c1ccn(Cc2cn(-c3c4ccccc4nc4ccccc34)nn2)c(=O)[nH]1`, for which the growth with SK-MEL-2 melanoma is 98%; with EKVX NSCLC it was 103%; in the assay on SN12C renal, 92.7%; in the assay on UO-31 renal, 88%; with TK-10 renal it was 93.8%; with ACHN renal it was 95.4%. In addition, the growth in the assay on CAKI-1 renal was 96.8%; in the assay with A498 renal it was 81.8%; in the assay with CCRF-CEM leukemia, 83.9%; in the assay on MOLT-4 leukemia it was 79.5%; in the assay on SR leukemia it was 38.8%; with RPMI-8226 leukemia, 87.3%. Also, the growth in the assay on OVCAR-5 ovarian was 114%; in the assay with OVCAR-4 ovarian it was 109%; with SK-OV-3 ovarian, 90.9%; in the assay with IGROV1 ovarian, 80.9%; with OVCAR-3 ovarian, 110%; with HS 578T breast, 94.6%. The growth in the assay on NCI/ADR-RES ovarian was 108%.

In the case of `CCN(CC)c1ccc(C2=NN(C(C)=O)C(c3cc(OC)c(OC)c(OC)c3)C2)cc1` (configuration not stated), the growth was 31.8% with SK-MEL-2 melanoma; 29.8% with EKVX NSCLC; 38.5% in the assay on SN12C renal; -19% (active) with UO-31 renal; 39.9% with TK-10 renal; 40.3% with ACHN renal. Besides, the growth in the assay with CAKI-1 renal is 21%; in the assay on A498 renal it was -22.1% (active); in the assay with CCRF-CEM leukemia, 12.6%; in the assay on MOLT-4 leukemia, 5.57% (active); in the assay with SR leukemia, -23.6% (active); in the assay on RPMI-8226 leukemia, 2.54% (active). The growth in the assay on OVCAR-5 ovarian is 39%; in the assay with OVCAR-4 ovarian, 46.9%; with SK-OV-3 ovarian, 31.5%; in the assay with IGROV1 ovarian, -45.1% (active); in the assay with OVCAR-3 ovarian it was -64.8% (active); in the assay on HS 578T breast, -12.2% (active). Moreover, in the assay with NCI/ADR-RES ovarian, the growth was -23.9% (active).
